Screening data (PubChem)
PostGolgi yeast – growth inhibition of a yeast mutant, post-Golgi transport screen | 0.9% of 98,000 active | post-Golgi transport phenotypic cell assay | inhibition, % at 10 µM;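 also: yeast cells grown in 1536-well plates; yeast grown about 18 h at 30C before absorbance read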
CYP2C19 act – increases human CYP2C19 enzyme activity. recombinant CYP2C19, luciferin-H EGE luminescence; active compounds read high; 0 = fully inhibited enzyme, 1 = untreated enzyme. activation factor at 5 µM. 96,000 tested, under 10 active. AID 1025;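 active = activation factor of at least 2 at 5 µM in the primary screen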;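 also: 0 = wells with 2.5 mM tranylcypromine and 1 = vehicle-only wells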
Target sequence (P33261 whole entry, looked up): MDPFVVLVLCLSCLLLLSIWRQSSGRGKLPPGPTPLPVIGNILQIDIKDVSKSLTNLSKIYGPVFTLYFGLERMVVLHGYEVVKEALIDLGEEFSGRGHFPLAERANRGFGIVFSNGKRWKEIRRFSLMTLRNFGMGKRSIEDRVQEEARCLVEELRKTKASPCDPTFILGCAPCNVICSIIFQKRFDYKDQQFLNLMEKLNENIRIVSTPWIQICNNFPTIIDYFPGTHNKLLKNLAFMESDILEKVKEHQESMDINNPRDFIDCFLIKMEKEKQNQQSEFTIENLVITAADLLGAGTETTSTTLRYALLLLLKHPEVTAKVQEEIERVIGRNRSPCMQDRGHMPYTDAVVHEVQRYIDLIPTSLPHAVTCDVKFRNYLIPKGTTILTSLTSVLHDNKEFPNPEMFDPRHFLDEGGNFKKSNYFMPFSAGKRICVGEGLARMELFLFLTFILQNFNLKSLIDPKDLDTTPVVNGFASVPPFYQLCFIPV
PostGolgi ctrl – inhibits growth of the yeast control strain. inhibition, % at 10 µM. efflux-deficient yeast background strain, growth absorbance A615, 16 h. 5% of 98,000 active
CYP2C9 activ – activators of human CYP2C9 | P11712 | recombinant CYP2C9, luciferin-H conversion, luminescence; active compounds read high; factor 1 = untreated enzyme, 0 = blocked | activation factor at 5 µM | 1.4% of 96,000 active | AID 1024;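 active = activation factor of 2 or more for CYP2C9 at a 5 µM dose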;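 also: 0 = sulfaphenazole-blocked wells and 1 = vehicle-only wells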
CYP2C9 inh – inhibitors of human CYP2C9; P11712; CYP2C9 Supersomes, luciferin-H conversion, luminescence; inhibition, % at 5 µM; 20% of 96,000 active; AID 777;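 active = blocking of liver enzyme CYP2C9 beyond about 50% at 5 µM, limit read from the data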
CYP2C19 inhib – human CYP2C19 inhibition; P33261; CYP2C19 Supersomes, luciferin-H EGE luminescence, 30 min; inhibition, % at 5 µM; 21% of 96,000 active; AID 778;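 active = CYP2C19 inhibition above a set limit at 5 µM in the primary screen, cut at about 50% in these data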;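 also: plate controls were negative control wells for no effect and 2.5 mM tranylcypromine positive control for full effect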
Starred values were filed as active, the others as inactive; x = no result shown. Only some compounds are listed: those with a hit (about 32% of all), similar ones and a draw of the others. Rule as the data show it, unless noted: active = inhibition above about 30%; inactive = the rest.

SMILES | PostGolgi yeast | CYP2C19 act | PostGolgi ctrl | CYP2C9 activ | CYP2C9 inh | CYP2C19 inhib
Cc1c(NC(=O)C(C)N2CC(C)OC(C)C2)c(=O)n(-c2ccccc2)n1C (centres undefined) | -1 | 1.1 | 6 | 1.1 | -8 | -8
COc1ccc(OC)c(C(=O)CSc2nc3cccnc3n2C)c1 | -7 | 0 | 1 | 0.2 | 77* | 98*
CCOc1ccccc1-n1c(COc2ccccc2)nnc1SCC(N)=O | -1 | 0.6 | 1 | 1 | 4 | 38
CCOC(=O)c1cnc(-n2nc(C)cc2C)nc1NCc1ccc2c(c1)OCO2 | 22 | 0.7 | 12 | 0.4 | 62* | 33
CCOc1ccc(Br)cc1/C(C)=N\NC1=NCCN1 | -9 | 0.8 | 3 | 0.9 | 11 | 20
CCCC(=O)Nc1ccc(C(=O)NNC(=O)c2ccccc2Br)cc1 | -15 | 0.9 | 5 | 0.8 | 22 | 8
COC(=O)c1ccc(CSCC(=O)Nc2cc(OC)cc(OC)c2)o1 | 3 | 0.5 | 3 | 0.4 | 64* | 45
Cc1ccc(S(=O)(=O)n2nc(OC(=O)c3c(-c4ccccc4Cl)noc3C)cc2N)cc1 | -1 | 0.6 | 1 | 0.1 | 93* | 36
Cc1occc1C(=O)Nc1c(F)cc(F)cc1Br | -2 | 1 | 11 | 1 | 0 | 2
COc1ccc(C(=O)N[C@H]2COC(C)(C)O[C@H]2c2ccccc2)cc1 | 8 | 1 | 2 | 1 | -3 | -1
c1ccc(CNc2nc3ccccc3n2CCN2CCOCC2)nc1 | 2 | 0.9 | 8 | 0.9 | 10 | 6
CCCc1c(CC)c(=N)c2ccccc2n1C | -3 | 1.1 | 3 | 0.9 | 12 | -8
CSCCC(C(=O)Nc1ccc2c(c1)OCO2)N1C(=O)c2ccccc2C1=O (centres undefined) | -3 | 0.7 | 4 | 0.5 | 52* | 34
Cc1cc(C)c(Cn2c(=O)n(CCCC(=O)NCc3ccco3)c(=O)c3sccc32)c(C)c1 | 24 | 0.7 | 9 | 0.4 | 61* | 27
COc1ccc(Cl)cc1Nc1nc(N2CCCC2)nc(N2CCCC2)n1 | x | 1.1 | x | 1 | 1 | -12
CCc1c(C)sc(NC(=O)C2CC2c2ccccc2)c1C(N)=O (centres undefined) | -5 | 0.6 | 21 | 0.8 | 22 | 42
CCn1c(SCC(=O)c2[nH]c(C)c(C(C)=O)c2C)nnc1-c1ccncc1 | -8 | 0.3 | 2 | 0.9 | 8 | 66*
Cc1cc(-c2ccco2)c(C#N)c2nc3ccccc3n12 | 25 | 1 | 83* | 1 | 5 | 4
CCOC(=O)CCN(Cc1cccs1)S(=O)(=O)c1ccc(F)cc1 | 2 | 0.2 | 14 | 0.6 | 36 | 75*
O=C(CNS(=O)(=O)c1ccccc1)NCc1ccccn1 | 1 | 1 | 8 | 1 | 4 | -3
c1ccc(-c2cc(-c3nnc4n3N=C(c3ccc5ccccc5c3)CS4)[nH]n2)cc1 | 5 | 1 | 24 | 0.5 | 49 | 5
O=C(Cn1cnc2c(nnn2Cc2ccccc2)c1=O)c1ccccc1 | -8 | x | 0 | x | x | x
Cc1ccc(N2CC(C(=O)Nc3nnc(C(C)C)s3)CC2=O)cc1 (centres undefined) | 0 | 1 | 18 | 0.4 | 58* | 2
Cc1noc(C)c1CSc1nc2[nH]ncc2c(=O)n1-c1ccccc1 | -2 | x | 9 | x | x | x
CCOC(=O)c1c(C)[nH]c(C(=O)COC(=O)C(C)N2C(=O)C3CCCCC3C2=O)c1C (centres undefined) | -10 | 0.4 | -7 | 0.5 | 52* | 55*
SMILES | PostGolgi yeast | CYP2C19 act | PostGolgi ctrl | CYP2C9 activ | CYP2C9 inh | CYP2C19 inhib
CCCOc1ccccc1-n1sc2c(c1=S)-c1cc(OC)cc3c1N(C(=O)C3=O)C2(C)C | 1 | 0.4 | 0 | 0.2 | 80* | 62*
Cc1cc(NS(=O)(=O)N(C)C)ccc1C(C)C | 0 | 0.1 | 5 | 0.2 | 77* | 90*
COc1ccc(C(=O)Nc2sc3c(c2C(=O)NCc2ccco2)CCCC3)cc1OC | -2 | 0.5 | 14 | 0.1 | 86* | 51*
CC(=O)c1cc2c(cc1NS(=O)(=O)c1ccc(C)cc1)OCCO2 | -9 | 0.6 | 16 | 1.2 | -17 | 43
FC(F)(F)c1nnc2ccc(N3CCCC3)nn12 | -9 | 0.8 | 4 | 0.7 | 30 | 25
CCOC(=O)c1cnc(SC)nc1Oc1cccc(NS(=O)(=O)c2ccc(F)cc2)c1 | -1 | 0.7 | 11 | 0.2 | 77* | 26
O=C(Nc1ccc(Cl)cc1)c1ccc(-n2cncn2)c([N+](=O)[O-])c1 | -14 | 0 | 8 | 0 | 98* | 100*
O=C(CSc1nc2ccccc2o1)Nc1ccccc1N1CCOCC1 | -21 | 0.1 | 5 | 0.1 | 95* | 92*
Cc1cccc(CSc2nnc(-c3ccco3)n2C)c1 | -19 | 0.6 | -1 | 1 | 3 | 37
Cc1onc(-c2ccccc2Cl)c1C(=O)N1CCCc2ccccc21 | -10 | 0.3 | 16 | 0.8 | 16 | 68*
O=C(CCSc1nnc2ccc3ccccc3n12)Nc1ccc(F)cc1 | 16 | 0.7 | 11 | 2.1* | -113 | 31
Cc1ccc2cccc(NC(=O)c3ccc(Br)o3)c2n1 | 2 | 1.1 | 16 | 1.5 | -46 | -8
COc1ccc(CCNC(=O)CSc2nnc(CNC(=O)c3ccco3)o2)cc1OC | 14 | 1.1 | 6 | 0.8 | 17 | -7
C=CCOC(=O)C1=C(C)NC(SCC(=O)OCC)=C(C#N)C1c1ccc(O)c(OC)c1 (centres undefined) | -10 | 0 | 8 | 0 | 100* | 99*
CCOC(=O)c1c(C)[nH]c(C(=O)COC(=O)c2ccc(N3CCCC3=O)cc2)c1C | -6 | 1 | -4 | 0.1 | 90* | 0
COc1cccc(C(=O)Nc2ccc(F)c(F)c2F)c1 | -40 | 0.5 | 15 | 0.9 | 13 | 54*
CC(C)(C)OC(=O)N1CCC(c2cc(=O)n3[nH]cc(C(=O)NC4CCCC4)c3n2)CC1 | 22 | 0.6 | -10 | 0 | 95* | 39
Cc1cccc(CCNC(=O)CCc2nc(-c3ccccc3F)no2)c1 | 2 | 0.1 | 1 | 0.2 | 82* | 92*
CCCCN1CC(C(=O)NC2CCCCC2)CC1=O (centres undefined) | 0 | 1.1 | 7 | 1.2 | -20 | -13
CC(=O)c1sc(-c2c(C)nc3sccn23)nc1C1CCCC1 | x | 0.9 | x | 0.6 | 36 | 14
Cc1cccc(OCc2nnc(SCc3nc4ccccc4c(=O)[nH]3)o2)c1 | -5 | 0.5 | 3 | 0.5 | 48 | 54*
COc1ccc(OC)c(NC(=O)CSc2ccc3ccccc3c2)c1 | 19 | 0.7 | 40* | 1.3 | -29 | 32
Cc1cc(NC(=O)CSc2nnc(-c3ccncc3)n2N)ccc1Br | 14 | 0.5 | -2 | 0.1 | 87* | 48
COc1ccccc1NC(=O)c1cc(Sc2nncn2C)nc2ccccc12 | 1 | 0.6 | 33* | 0.2 | 80* | 38
C=CCn1c(CCNC(=O)c2ccccc2F)nnc1SCC(=O)Nc1nc(C)cs1 | -4 | 0.7 | -2 | 0.5 | 50* | 31
Cc1c(C=O)c2ccccn2c1C(=O)c1ccccc1 | -4 | 0.1 | 3 | 0.1 | 90* | 85*
